Assay outcomes from PubChem.
CYP2C9 activ: activators of human CYP2C9. P11712. recombinant CYP2C9, luciferin-H conversion, luminescence; stronger effect = higher value; factor 1 = untreated enzyme, 0 = blocked. activation factor at 5 µM. 96,000 tested, 1.4% active. AID 1024;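 active means activation factor of 2 or more for CYP2C9 at a 5 µM dose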;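 further: 0 = sulfaphenazole-blocked wells and 1 = vehicle-only wells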
CYP2C19 act: activators of human cytochrome P450 2C19; P33261; recombinant CYP2C19, luciferin-H EGE luminescence; stronger effect = higher value; 0 = fully inhibited enzyme, 1 = untreated enzyme; activation factor at 5 µM; 96,000 tested, under 10 active; AID 1025;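 active means activation factor of at least 2 at 5 µM in the primary screen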;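 further: 0 = wells with 2.5 mM tranylcypromine and 1 = vehicle-only wells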
Target sequence (P33261 whole entry, looked up): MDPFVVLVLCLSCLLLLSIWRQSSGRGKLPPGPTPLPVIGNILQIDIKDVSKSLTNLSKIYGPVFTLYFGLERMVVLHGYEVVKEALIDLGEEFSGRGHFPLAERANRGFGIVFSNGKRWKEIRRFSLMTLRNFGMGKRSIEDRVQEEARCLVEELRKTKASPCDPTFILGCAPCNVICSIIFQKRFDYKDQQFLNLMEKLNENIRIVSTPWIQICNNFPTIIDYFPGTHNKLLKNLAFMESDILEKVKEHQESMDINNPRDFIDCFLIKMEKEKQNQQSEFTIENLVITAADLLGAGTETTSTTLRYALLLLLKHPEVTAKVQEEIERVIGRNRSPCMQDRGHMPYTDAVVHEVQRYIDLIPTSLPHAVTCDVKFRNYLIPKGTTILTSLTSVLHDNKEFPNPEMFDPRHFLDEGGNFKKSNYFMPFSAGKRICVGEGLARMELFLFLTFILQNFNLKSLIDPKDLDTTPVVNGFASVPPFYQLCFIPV
PostGolgi yeast: growth inhibition of a yeast mutant, post-Golgi transport screen | AID 739 | 98,000 tested, 0.9% active | inhibition, % at 10 µM | post-Golgi transport phenotypic cell assay;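 further: yeast cells grown in 1536-well plates; yeast grown about 18 h at 30C before absorbance read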
PostGolgi ctrl: inhibits growth of the yeast control strain | efflux-deficient yeast background strain, growth absorbance A615, 16 h | inhibition, % at 10 µM | 98,000 tested, 5% active
CYP2C9 inhib: human CYP2C9 inhibition; CYP2C9 Supersomes, luciferin-H conversion, luminescence; inhibition, % at 5 µM; 96,000 tested, 20% active; AID 777;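 active means blocking of liver enzyme CYP2C9 beyond about 50% at 5 µM, limit read from the data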
CYP2C19 inh: blocks human cytochrome P450 2C19; inhibition, % at 5 µM; AID 778; CYP2C19 Supersomes, luciferin-H EGE luminescence, 30 min; 96,000 tested, 21% active;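 active means CYP2C19 inhibition above a set limit at 5 µM in the primary screen, cut at about 50% in these data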;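 further: plate controls were negative control wells for no effect and 2.5 mM tranylcypromine positive control for full effect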
Starred values were filed as active, the others as inactive; . = not tested or not shown. Most compounds without a hit are left out; they make up all but 32% or so of the library. Unless noted, no stated cut-off is given here; in the data, active means inhibition above about 30%; inactive means the rest.

SMILES	CYP2C9 activ	CYP2C19 act	PostGolgi yeast	PostGolgi ctrl	CYP2C9 inhib	CYP2C19 inh
O=C(NCc1ccc2c(c1)OCO2)C1CCCN1C(=O)Nc1ccccc1 (stereo not given)	1.3	0.7	33.2*	-1.3	-31.9	28.3
COc1cc(O)oc1C=Nc1ccc(Cl)cc1Cl	0.8	0.3	11.3	-1.7	18.2	69.4*
CCCCn1c(NC(C)=O)c(C#N)c2nc3ccccc3nc21	0.9	0.9	-2.1	7.4	13.7	10.7
CCOC(=O)c1oc2cc(O)c(CC)cc2c(=O)c1-c1ccc2c(c1)OCCO2	0	0.7	-6.4	30.1*	98.8*	34.1
CSc1nc2sc3c(c2c(=O)n1C)CCC(C)C3 (stereo not given)	0.8	1	6.6	7.5	17.0	4.6
CC(C)N=C(Nc1ccccc1)c1cccnc1	1.4	0.9	-1.6	7.0	-38.0	6.2
CCc1ccc(NC(=O)CNC(=O)c2cn(-c3ccccc3OC)c(=O)c3ccccc23)cc1	0	0	-3.5	-3.0	98.7*	97.9*
COc1ccc(C(=O)c2ccccc2)c2c(O)ccc(C(=O)c3ccccc3)c12	0.6	1.3	7.4	20.8	44.1	-28.9
NC(=O)C1(N2CCCCC2)CCN(C(=O)CSc2nc3ccccc3s2)CC1	0.2	0.2	-4.7	-6.0	79.1*	78.1*
CCOC(=O)C(Cc1ccccc1)C(=O)Nc1nccs1 (stereo not given)	0.6	0.8	2.3	0.6	35.6	24.6
O=C1N2CN(C(c3ccccc3)c3ccccc3)CN=C2SC1(CO)CO	1	0.9	-3.1	8.5	1.6	7.5
CCn1c(=O)cc(OCC(=O)Nc2ccccc2C#N)c2ccccc21	0.6	0.7	3.7	0.0	40.8	29.8
CCCN1CN(Cc2ccco2)c2nc3ccccc3n2C1	1	0.9	1.0	-2.5	2.2	10.8
O=C(Nc1ccc(Cl)cn1)C1CCCN1S(=O)(=O)c1ccccc1 (stereo not given)	0.2	0.8	0.1	-1.5	80.4*	21.6
CC1=Nc2ccccc2N=C(NC(=O)CSc2nnnn2-c2ccccc2)C1c1ccccc1 (stereo not given)	0.1	0.2	0.3	16.5	95.0*	79.4*
COc1ccc(OC)c(C(=O)CSc2nnc(-c3cccnc3)n2C)c1	1.1	0.3	16.8	9.8	-12.2	71.9*
CCc1nc(SCc2ccc(C(=O)OC)o2)c2c(=O)n(C)c(=O)n(C)c2n1	.	.	-4.4	-3.4	.	.
O=C(c1ccc(Oc2ccccc2)cc1)c1nc2c(n1O)CCCC2	0.3	0.8	-2.0	14.7	67.3*	15.5
O=C(NCCCNCCCNC(=O)c1ccccn1)c1ccccn1	1	0.9	-4.5	13.9	-1.6	6.2
CCOc1ccc(NC(=O)c2nn(C)cc2Br)cc1	2.1*	0.9	-9.0	5.0	-111.8	13.1
O=C(Nc1ccc2c(c1)OCO2)C(c1ccccc1)N1CCN(C(=O)c2ccco2)CC1 (stereo not given)	0	0.2	-10.3	-3.4	98.5*	75.6*
CC(=O)Nc1cnc2ccccc2n1	1.1	1.1	-1.8	15.7	-13.2	-8.1
CCn1c2ccccc2c2cc(CN3CCN(C(=O)c4ccco4)CC3)ccc21	0.7	0.7	-10.0	11.6	25.8	26.3
O=C(CSc1nnc(-c2ccncc2)o1)Nc1ccccc1Cl	0.8	0.1	2.5	-4.5	17.4	90.5*
O=C(OC(C(=O)NCc1cccs1)c1ccccc1Cl)c1ccco1 (stereo not given)	0.1	0.1	0.3	13.6	91.1*	88.5*
CCOC(=O)/C(O)=C/c1ncc(C(F)(F)F)cc1Cl	0.9	0.8	7.5	9.4	5.0	23.5
OC1C=CSc2nc3ccccc3n21 (stereo not given)	1.4	1.1	-0.2	-2.4	-41.5	-12.1
COc1cccc(-n2c(SCC(=O)Nc3cc(C)on3)nc3ccccc3c2=O)c1	0.8	0.8	-1.7	7.6	24.5	15.9
CCCNC(=O)CN(c1ccc(F)cc1)S(=O)(=O)c1ccc2c(c1)OCCO2	0.2	0.2	-0.6	-0.3	85.0*	81.2*
Cc1cc(NC(=O)CSc2ccc3c(c2)OCCO3)no1	0.6	0.4	4.5	13.8	40.4	56.8*
